The campaign covered roughly 1,400 compounds. About 350 (25%) were called active. Another 2% or so got no clear call; they are omitted. The rule behind the calls is not given here. These entries were drawn from the full list. Entries with a potency or affinity are not part of this list.
Assay: C. difficile growth inhibition, confirmation, 4-point retest (AID 1224921);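 note: plate controls were DMSO wells for no effect and levofloxacin 16 µg/mL wells for full effect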
Conditions: Clostridioides difficile clinical isolate growth, OD600, 24 h, active compounds read low; at 30 µM unless noted

Max activity, inactive:
COc1cccc(C#Cc2ccc([C@H]3[C@@H](CO)N(C(=O)C4CC4)[C@H]3C#N)cc2)c1 19.6%
CO[C@@H]1CN(C)C(=O)c2cc(NC(=O)c3ccccc3)ccc2OC[C@H](C)N(C)C[C@H]1C 6.89% [at 8 µM]
CO[C@@H]1CN(C)C(=O)c2cc(NS(=O)(=O)c3cn(C)cn3)ccc2OC[C@@H](C)N(Cc2cccc(Cl)c2)C[C@H]1C 31.5%
C[C@H](CO)N1C[C@H](C)[C@@H](CN(C)C(=O)NC2CCCCC2)Oc2c(NC(=O)Nc3cccc4ccccc34)cccc2C1=O 61.2%
C[C@@H]1CCCCO[C@@H](CN(C)Cc2ccc3c(c2)OCO3)[C@H](C)CN([C@H](C)CO)C(=O)c2cc(NC(=O)Nc3ccc(F)cc3)ccc2O1 18%
CCCN1C[C@@H](C)[C@H](OC)CN(C)C(=O)c2cc(NC(=O)Nc3cccc(OC)c3)ccc2OC[C@H]1C -7.34% [at 1.95 µM]
CCCN1C[C@@H](C)[C@H](OC)CN(C)C(=O)c2ccc(NC(=O)Nc3c(C)noc3C)cc2OC[C@@H]1C 21.5%
CCCN1C[C@@H](C)[C@H](OC)CN(C)C(=O)c2ccc(NC(=O)CC)cc2OC[C@@H]1C 3.36%
COc1ccc(NC(=O)Nc2ccc3c(c2)[C@@H]2C[C@@H](CC(=O)NCc4ccccc4F)O[C@H](CO)[C@@H]2O3)cc1 -14.3%
C[C@@H]1CN([C@@H](C)CO)C(=O)c2cccc(NS(=O)(=O)c3ccc(Cl)cc3)c2O[C@@H]1CN(C)Cc1ccc(C(F)(F)F)cc1 20.4% [at 1.95 µM]
COc1ccc(CN(C)C[C@H]2OCCCC[C@H](C)Oc3ccc(NC(=O)Nc4ccc5c(c4)OCO5)cc3C(=O)N([C@H](C)CO)C[C@H]2C)cc1 21.6%
Cc1ccc(S(=O)(=O)Nc2ccc3c(c2)C(=O)N([C@H](C)CO)C[C@@H](C)[C@H](CN(C)Cc2ccc(Cl)c(Cl)c2)OCCCC[C@H](C)O3)cc1 39% [at 1.95 µM]
C[C@H](CO)N1C[C@H](C)[C@@H](CN(C)Cc2ccc3c(c2)OCO3)OCCCC[C@H](C)Oc2ccc(NC(=O)Nc3ccc4c(c3)OCO4)cc2C1=O 12.4%
C[C@@H]1CCCCO[C@@H](CN(C)Cc2ccc3c(c2)OCO3)[C@H](C)CN([C@@H](C)CO)C(=O)c2cc(NC(=O)Nc3ccc4c(c3)OCO4)ccc2O1 14.9%
COc1ccc(CN(C)C[C@H]2OCCCC[C@@H](C)Oc3ccc(NC(=O)Nc4ccc5c(c4)OCO5)cc3C(=O)N([C@H](C)CO)C[C@H]2C)cc1 17.6%
Cc1ccc(S(=O)(=O)Nc2ccc3c(c2)C(=O)N([C@@H](C)CO)C[C@H](C)[C@@H](CN(C)Cc2ccc(Cl)c(Cl)c2)OCCCC[C@@H](C)O3)cc1 8.85%
C[C@@H]1CN([C@@H](C)CO)C(=O)c2cc(NC(=O)Nc3ccc(F)cc3)ccc2O[C@@H](C)CCCCO[C@H]1CN(C)Cc1ccc2c(c1)OCO2 20.9%
CCCN(C)C[C@H]1OCCCC[C@H](C)Oc2ccc(NS(=O)(=O)c3c(C)noc3C)cc2C(=O)N([C@@H](C)CO)C[C@@H]1C 19% [at 8 µM]
C[C@@H]1CN([C@@H](C)CO)C(=O)Cc2cc(NS(C)(=O)=O)ccc2O[C@H]1CN(C)Cc1ccccc1 38.5% [at 35 µM]
N#C[C@H]1[C@@H](c2ccccc2)[C@@H](CO)N1S(=O)(=O)c1ccc(-c2ccccc2)cc1 40.9%
Cc1ccc(-c2cnc3c(c2)C(=O)N([C@@H](C)CO)C[C@H](C)[C@@H](CN(C)C(=O)c2ccccc2)O3)cc1 -9.22% [at 0.5 µM]
CN(C)CC(=O)N[C@H]1C=C[C@H](CC(=O)NCCN2CCCCC2)O[C@@H]1CO 12.7% [at 8 µM]
N#C[C@H]1[C@@H](c2ccc(-c3ccccc3)cc2)[C@@H](CO)N1C(=O)Cc1ccncc1 13.6%
CCC(=O)N[C@@H]1C=C[C@@H](CC(=O)OC)O[C@H]1CO -12.2% [at 8 µM]
C[C@@H]1CN([C@H](C)CO)S(=O)(=O)c2ccc(C#CCC3CCCC3)cc2O[C@@H]1CN(C)C(=O)c1ccccn1 46.2% [at 8 µM]
C[C@@H]1CN([C@H](C)CO)C(=O)c2cccc(N(C)C)c2O[C@H]1CN(C)Cc1ccc(C(F)(F)F)cc1 26.1%
CO[C@H]1CN(C)C(=O)c2ccc(NC(=O)c3ccc(F)cc3)cc2OC[C@@H](C)N(C(=O)CN(C)C)C[C@H]1C -10.6% [at 1.95 µM]
C[C@@H]1CCCCO[C@H](CN(C)CC2CCCCC2)[C@H](C)CN([C@@H](C)CO)C(=O)c2cc(NC(=O)Nc3cccc4ccccc34)ccc2O1 -10.7%
C[C@H](CO)N1C[C@H](C)[C@@H](CN(C)CC2CCCCC2)OCCCC[C@H](C)Oc2ccc(NC(=O)Nc3cccc4ccccc34)cc2C1=O 21.6%
C[C@H]1CCCCO[C@@H](CN(C)CC2CCCCC2)[C@@H](C)CN([C@@H](C)CO)C(=O)c2cc(NC(=O)Nc3cccc4ccccc34)ccc2O1 27.7% [at 8 µM]
C[C@@H]1CCCCO[C@H](CN(C)CC2CCCCC2)[C@@H](C)CN([C@H](C)CO)C(=O)c2cc(NC(=O)Nc3cccc4ccccc34)ccc2O1 12.9% [at 8 µM]
C[C@@H]1CN([C@H](C)CO)S(=O)(=O)c2ccc(C#CCC3CCCC3)cc2O[C@H]1CN(C)C(=O)c1ccccn1 43.5%
CO[C@@H]1CN(C)C(=O)c2ccc(NC(C)=O)cc2OC[C@@H](C)N(Cc2cc(F)ccc2F)C[C@H]1C -9.54% [at 8 µM]
Cc1ccc(-c2ccc3c(c2)O[C@@H](CN(C)Cc2cccnc2)[C@@H](C)CN([C@@H](C)CO)S3(=O)=O)cc1 35.1%
CN(C)C(=O)c1ccc(-c2ccc([C@@H]3[C@@H](CO)N(C(=O)C4CCCCC4)[C@H]3C#N)cc2)cc1 -13.2% [at 0.5 µM]
C[C@H](CO)N1C[C@H](C)[C@H](CN(C)C(=O)Nc2ccc(C(F)(F)F)cc2)OCCCC[C@H](C)Oc2ccc(NS(=O)(=O)c3ccc(Cl)cc3)cc2C1=O 14.5%
C[C@H]1CCCCO[C@@H](CN(C)C(=O)Nc2ccc(C(F)(F)F)cc2)[C@@H](C)CN([C@@H](C)CO)C(=O)c2cc(NS(=O)(=O)c3ccc(Cl)cc3)ccc2O1 12.1%
COc1ccc(NC(=O)Nc2cccc3c2O[C@H](CN(C)C(=O)NC2CCCCC2)[C@@H](C)CN([C@H](C)CO)C3=O)cc1 -16%
CO[C@H]1CN(C)C(=O)c2cc(NS(=O)(=O)c3ccc(Cl)cc3)ccc2OC[C@@H](C)N(C(=O)NC(C)C)C[C@@H]1C 11.8%
C[C@H](O)C#Cc1ccc2c(c1)O[C@@H](CN(C)C(=O)c1ccccc1)[C@@H](C)CN([C@@H](C)CO)S2(=O)=O -12.7%
C[C@H](CO)N1C[C@H](C)[C@@H](CN(C)Cc2ccccn2)Oc2cc(C3=CCCCC3)ccc2S1(=O)=O 33.3%
C[C@@H]1CN([C@@H](C)CO)C(=O)Cc2cc(N(C)C)ccc2O[C@H]1CN(C)Cc1ccccc1 9.89%
CO[C@@H]1CN(C)C(=O)c2cc(NC(=O)NC(C)C)ccc2OC[C@H](C)N(C)C[C@@H]1C -5.88%
CCS(=O)(=O)Nc1ccc2c(c1)OC[C@H](C)NC[C@@H](C)[C@@H](OC)CN(C)C2=O 10.9%
CN(C)C(=O)c1ccc(-c2ccc([C@@H]3[C@@H](C#N)N(C(=O)C4CC4)[C@H]3CO)cc2)cc1 19.6% [at 1.95 µM]
O=C(Nc1cc(F)ccc1F)N[C@H]1CC[C@H](CC(=O)N2CCc3ccccc3C2)O[C@@H]1CO -10.9% [at 8 µM]
C[C@H](CO)N1C[C@H](C)[C@@H](CN(C)Cc2ccc(C(F)(F)F)cc2)OCCCC[C@H](C)Oc2ccc(NC(=O)CCCN(C)C)cc2C1=O 16.3%
C[C@@H]1CN([C@@H](C)CO)C(=O)c2cc(NC(=O)CCCN(C)C)ccc2O[C@@H](C)CCCCO[C@@H]1CN(C)Cc1ccc(C(F)(F)F)cc1 -16.2% [at 1.95 µM]
C[C@@H]1CN([C@@H](C)CO)C(=O)c2cc(NC(=O)Nc3ccc(C(F)(F)F)cc3)ccc2O[C@@H](C)CCCCO[C@H]1CN(C)C 31.7% [at 8 µM]
C[C@@H]1CN([C@@H](C)CO)C(=O)c2cc(NC(=O)Nc3ccc(C(F)(F)F)cc3)ccc2O[C@@H](C)CCCCO[C@@H]1CN(C)C 6.76% [at 8 µM]
CCCN(C)C[C@H]1OCCCC[C@H](C)Oc2ccc(NC(=O)Nc3cccc4ccccc34)cc2C(=O)N([C@@H](C)CO)C[C@H]1C 13.8%
C[C@@H]1CN([C@@H](C)CO)C(=O)c2ccccc2-c2ccccc2CO[C@H]1CN(C)C(=O)CCN(C)C -7.53% [at 0.5 µM]
CO[C@H]1O[C@H](CO)[C@@H](OC(=O)Nc2cccc(F)c2)[C@H](OC(=O)Nc2ccc3c(c2)OCO3)[C@H]1OC(=O)Nc1ccc2c(c1)OCO2 8.7%
C[C@H](CO)N1C[C@H](C)[C@@H](CN(C)CC2CCCCC2)Oc2ccc(NC(=O)Cc3cn(C)c4ccccc34)cc2CC1=O 22.1% [at 1.95 µM]

Reference: PubChem BioAssay AID1224921 (Broad Institute, 2016)
